Values joined by “and” are separate entries in the source; they are usually repeats but may differ in a detail not shown here. Identical values can stand only once. Results filed as inconclusive are left out. The source holds several records for some structures; these can differ, active in one and inactive in another. Active and inactive are the calls of the source. Calls follow the shape of the dose curve; as a rule, active = well fitted inhibition curve with a large enough effect; inconclusive = small, poorly fitted or top-dose-only effect; inactive = flat fitted curve, though single readings scatter.
Columns and labels:
CRL-7250 = normal cell line; assay: Cytotoxic Profiling of Annotated Libraries Using Quantitative High-Throughput Screening (AID 1296008); details: Five cell lines viability, CellTiter-Glo ATP luminescence, 48-72 h; max response: hits give low values
Procedure, shortened: (§1)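 Cytotoxicity was measured as CellTiter-Glo ATP luminescence, read after 10 min at room temperature. Compound treatment of the cells lasted 48 or 72 hr at 37 degrees Celsius in a qHTS format.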

HEK293 = assay: as above; details: Five cell lines viability, CellTiter-Glo ATP luminescence, 48-72 h; max response: hits give low values
Procedure, shortened: as §1

HaCat [1] = assay: as above; details: Five cell lines viability, CellTiter-Glo ATP luminescence, 48-72 h; max response: hits give low values
Procedure, shortened: as §1

KB-3-1 = assay: as above; details: Five cell lines viability, CellTiter-Glo ATP luminescence, 48-72 h; max response: hits give low values
Procedure, shortened: as §1

NIH3T3 = assay: as above; details: Five cell lines viability, CellTiter-Glo ATP luminescence, 48-72 h; max response: hits give low values
Procedure, shortened: as §1

HACAT [2] = assay: qHTS assay to identify novel small-molecules to repurpose for Merkel cell carcinoma treatment (AID 1296009); details: MCC and control cell lines, CellTiter-Glo viability, 72 h; series mostly up to 44.8 µM
Procedure, shortened: (§2)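 After compound transfer in DMSO, plates were kept 72 hr at 37 degree celsius. Luminescent ATP signal from CellTiter-Glo served as viability measure, normalized against DMSO and no-cell controls.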

MKL-1 = assay: as above; details: MCC and control cell lines, CellTiter-Glo viability, 72 h; series mostly up to 46 µM
Procedure, shortened: as §2

MCC-13 = assay: as above; details: MCC and control cell lines, CellTiter-Glo viability, 72 h; series mostly up to 46 µM
Procedure, shortened: as §2

MCC-26 = assay: as above; details: MCC and control cell lines, CellTiter-Glo viability, 72 h; series mostly up to 46 µM
Procedure, shortened: as §2

HEK293T = assay: as above; details: MCC and control cell lines, CellTiter-Glo viability, 72 h; at 44.8 µM (top of the series) unless noted
Procedure, shortened: as §2
% is scaled to controls: 0 for no effect and ±100 for the full control effect; potency is read from the fitted curve at half-maximal effect.
Also: nearly all actives have a fitted effect of over 60% in size.

NC(=O)c1c(OCc2c(F)cc(Br)cc2F)nsc1NC(=O)NCCCCN1CCCC1
inactive: outcome (HaCat [1]) | Potency (HACAT [2]) | Potency (MKL-1)
active: Potency (CRL-7250) 4.69 µM and 8.2 µM | Potency (HEK293) 14.8 µM | Potency (HaCat [1]) 26.4 µM | Potency (KB-3-1) 9.35 µM | Potency (NIH3T3) 235 nM and 2.06 µM

C[C@]12CC[C@H](O)CC1=CCC1C2CC[C@]2(C)C(n3cnc4ccccc43)=CCC12 (stereo partly specified)
inactive: max response (CRL-7250) -7.08% | max response (HEK293) -24.7% | max response (HaCat [1]) 2.2% | max response (KB-3-1) 0.714% | max response (NIH3T3) 3.78% and -16% | Potency (MCC-13) | Potency (MCC-26) | Potency (MKL-1)
active: Potency (HEK293) 14.6 µM

Cc1cc(Nc2ncnc3ccc(-c4ccc(CNCCS(C)(=O)=O)o4)cc23)ccc1Oc1ccn2ncnc2c1
active: Potency (CRL-7250) 3.32 µM and 23.1 µM | Potency (HEK293) 4.18 µM | Potency (KB-3-1) 11.8 µM | Potency (MKL-1) 14.8 µM
inactive: max response (HEK293) -117% | max response (HaCat [1]) -107% | max response (KB-3-1) -26.8% | max response (NIH3T3) -81.1% | Potency (MCC-13) | Potency (MCC-26)

COc1cc(C(C)C)c2c(c1)S(=O)(=O)N(COc1cc(=O)n3cccc(OCCN4CCCCC4)c3n1)C2=O
inactive: max response (CRL-7250) -9.13% | max response (HEK293) -21.7% | outcome (HaCat [1]) | outcome (KB-3-1) | outcome (NIH3T3) | Potency (HACAT [2]) | Potency (MCC-13) | Potency (MCC-26) | Potency (MKL-1)

O=C(C=Cc1c(C(=O)O)[nH]c2cc(Cl)cc(Cl)c12)Nc1ccccc1
inactive: outcome (CRL-7250) | outcome (HEK293) | max response (HaCat [1]) -0.315% | max response (KB-3-1) 3.7% | max response (NIH3T3) 1.73% | outcome (HEK293T) | Potency (MCC-13) | Potency (MCC-26) | Potency (MKL-1)

CC(C)(C)c1cnc(CSc2cnc(NC(=O)C3CCNCC3)s2)o1
active: Potency (CRL-7250) 0.132 µM | Potency (HEK293) 0.418 µM | Potency (HaCat [1]) 1.32 µM | Potency (KB-3-1) 0.332 µM | Potency (NIH3T3) 3.32 µM

CC1=C(CO)C(=O)O[C@@H]([C@@H](C)[C@H]2CC[C@H]3[C@@H]4C[C@H]5O[C@]56[C@@H](O)C=CC(=O)[C@]6(C)[C@@H]4CC[C@]23C)C1
active: Potency (CRL-7250) 1.48 µM | Potency (HEK293) 0.332 µM | Potency (HaCat [1]) 2.64 µM | Potency (KB-3-1) 1.05 µM | Potency (NIH3T3) 2.09 µM | Potency (MCC-13) 0.662 µM

COc1ccc(F)c(F)c1C(=O)c1cnc(NC2CCN(S(C)(=O)=O)CC2)nc1N
active: Potency (CRL-7250) 2.35 µM and 3.66 µM | Potency (HEK293) 1.05 µM | Potency (HaCat [1]) 10.5 µM and 5.17 µM | Potency (KB-3-1) 3.32 µM and 4.11 µM | Potency (NIH3T3) 2.09 µM and 3.26 µM

Cc1cc(N2CCOCC2)cc2[nH]c(-c3c(NC[C@@H](O)c4cccc(Cl)c4)cc[nH]c3=O)nc12
active: Potency (CRL-7250) 11.8 µM | Potency (HEK293) 2.96 µM and 7.31 µM | Potency (HaCat [1]) 4.18 µM and 5.8 µM | Potency (KB-3-1) 14.8 µM | Potency (NIH3T3) 7.43 µM and 13 µM

CCn1nnc2c(N3CCOCC3)nc(-c3ccc(NC(=O)Nc4ccc(C(=O)N5CCN(C)CC5)cc4)cc3)nc21
inactive: Potency (MCC-13)
active: Potency (CRL-7250) 0.0651 µM | Potency (HEK293) 0.206 µM | Potency (HaCat [1]) 662 nM and 1.16 µM | Potency (KB-3-1) 11.8 nM and 146 nM | Potency (NIH3T3) 0.517 µM

Cn1cc(-c2ccncc2)c(-c2ccc(OCc3ccc4ccccc4n3)cc2)n1
inactive: max response (HaCat [1]) -14.9% | outcome (HaCat [1]) | max response (NIH3T3) -27.9% and -28% | Potency (HACAT [2]) | Potency (MCC-13) | Potency (MCC-26)
active: Potency (CRL-7250) 2.64 µM | Potency (HEK293) 3.72 µM and 20.6 µM

COc1cc(=C2C=c3ccccc3=N2)[nH]c1=Cc1[nH]c(C)cc1C
active: Potency (CRL-7250) 11.8 µM | Potency (HEK293) 8.33 µM | Potency (HaCat [1]) 20.9 µM | Potency (KB-3-1) 3.72 µM | Potency (NIH3T3) 18.7 µM

CNC(=O)CN1CCC(Oc2cc3c(Nc4cccc(Cl)c4F)ncnc3cc2OC)CC1
inactive: max response (CRL-7250) -5.68% and -4.5% | max response (HEK293) 1% and -0.0643% | max response (HaCat [1]) -148% | max response (KB-3-1) 4.62% and 3.88%
active: Potency (HaCat [1]) 0.58 µM | Potency (NIH3T3) 26.4 µM and 16.4 µM | Potency (MCC-13) 3.32 µM | Potency (MCC-26) 2.64 µM

CC(C)(C)c1cc(C(C)(C)C)c(NC(=O)c2c[nH]c3ccccc3c2=O)cc1O
inactive: outcome (CRL-7250) | outcome (HEK293) | outcome (HaCat [1]) | max response (KB-3-1) -1.43% | outcome (NIH3T3) | Potency (HACAT [2]) | outcome (HEK293T) | Potency (MCC-13) | Potency (MCC-26) | Potency (MKL-1)

O=C(NCCCNc1nc(Nc2cccc(NC(=O)N3CCCC3)c2)ncc1I)c1cccs1
active: Potency (CRL-7250) 5.9 µM | Potency (HEK293) 20.9 µM | Potency (HaCat [1]) 18.7 µM | Potency (KB-3-1) 13.2 µM | Potency (NIH3T3) 2.09 µM | Potency (MCC-13) 9.35 µM

O=C(Nc1cc(C(F)(F)F)cc(C(F)(F)F)c1)c1cc(Cl)ccc1O
active: Potency (CRL-7250) 3.72 µM and 3.26 µM | Potency (HEK293) 590 nM and 1.16 µM | Potency (HaCat [1]) 2.64 µM and 2.91 µM | Potency (KB-3-1) 264 nM and 731 nM | Potency (NIH3T3) 3.32 µM and 5.8 µM

COc1cccc2nc(-c3cccs3)nc(NN3C(=O)C=C(C)C3=O)c12
active: Potency (CRL-7250) 2.09 µM and 6.51 µM | Potency (HEK293) 418 nM and 517 nM | Potency (HaCat [1]) 23.5 µM | Potency (KB-3-1) 5.9 µM and 10.3 µM | Potency (NIH3T3) 1.48 µM and 820 nM | Potency (MCC-13) 2.64 µM
inactive: Potency (MCC-26)

Reference: PubChem BioAssay (NCATS)
